# Reference: the supplement of paper PMC9588786
# “And” between values parts separate entries of the source, which are not always exact repeats. Equal values may be shown once. ± gives the standard deviation of the averaged measurements.
# System: HT-1080
# Experiment: relative cell viability with RSL3 co-treatment (fraction of control); higher = stronger protection from RSL3-induced ferroptosis (higher viability)
# Details: 10 µM
# 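Also: viability read as CCK-8 absorbance at 450 nm in cells co-exposed to the GPX4 inhibitor RSL3, relative to a 0.01% DMSO vehicle control.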
row,Structure (SMILES),relative cell viability
1,O=C(NC1CCNCC1)c1n[nH]cc1NC(=O)c1c(Cl)cccc1Cl,0.56 ± 0.18
2,CCCNC(=O)c1cn2ncnc(Nc3cc(C(=O)NC4CC4)ccc3C)c2c1C,0.78 ± 0.04
3,Cc1cnc(-c2cnc(NCCNc3ccc(C#N)cn3)nc2-c2ccc(Cl)cc2Cl)[nH]1,0.55 and 0.457
4,N#C/C(=C\c1ccc(O)c(O)c1)C(=O)NCc1ccccc1 [AG-490 (Tyrphostin B42)],0.55 ± 0.12
5,NC[C@@](O)(c1ccc(Cl)cc1)c1ccc(-c2cn[nH]c2)cc1,0.687 ± 0.22
6,CS(=O)(=O)c1cccc(CNc2nc(Nc3ccc4c(c3)CCC(=O)N4)ncc2C(F)(F)F)c1,0.91 ± 0.085
7,CCCCCCCCCCCCCCCCOP(=O)([O-])OCC[N+](C)(C)C [Miltefosine],0.6 ± 0.13
8,CNC(=O)c1nn(C)c2c1C(C)(C)Cc1cnc(Nc3ccc(N4CCN(C)CC4)cc3)nc1-2,0.723 ± 0.16
9,COc1cc2ncnc(Oc3ccc(CC(=O)Nc4cnn(C(C)C)c4)cc3)c2cc1OC,0.643 ± 0.33
10,COc1cc2c(Oc3ccc4[nH]c(C)cc4c3F)ncnc2cc1OCCCN1CCCC1 [Cediranib (AZD2171)],0.283 ± 0.023
11,CN(C)CCOc1ccc(-c2nc(-c3ccncc3)c(-c3ccc4c(c3)CC/C4=N\O)[nH]2)cc1,0.833 ± 0.1
12,COc1ccc(-c2ccc3c(N4CCOC[C@@H]4C)nc(N4CCOC[C@@H]4C)nc3n2)cc1CO,0.893 ± 0.13
13,CCOC(=O)c1cnc2ccc(-c3cncc(NS(=O)(=O)c4ccccc4)c3)cn12,0.717 ± 0.09
14,C=CC(=O)Nc1cc(Nc2nccc(-c3cn(C)c4ccccc34)n2)c(OC)cc1N(C)CCN(C)C [Osimertinib (AZD9291)],0.403 ± 0.068
15,"Cc1[nH]c(/C=C2\C(=O)Nc3ccccc32)c(C)c1CCC(=O)O [Orantinib (TSU-68, SU6668)]",0.903 ± 0.057
16,CN1CCN(c2ccc(Nc3cc(-c4cccc(-n5ccc6cc(C7CC7)cc(F)c6c5=O)c4CO)cn(C)c3=O)nc2)CC1,0.763 ± 0.067
17,C[C@@H]1COC(Nc2ccc3ncnc(Nc4ccc(OCc5nccs5)c(Cl)c4)c3c2)=N1 [Varlitinib],0.597 ± 0.1
18,Cc1c(Cn2c(C)nc3c(C(=O)O)cc(N4CCOCC4)cc32)cccc1C(F)(F)F,0.823 ± 0.045

row,Structure (SMILES),relative cell viability
1,c1cc(-c2cnn3cc(-c4ccc(OCCN5CCCCC5)cc4)cnc23)ccn1 [Dorsomorphin 2HCl],0.463 ± 0.18
2,CCNc1nc(Nc2cc(F)c(C(=O)N3CCOCC3)cc2OC)ncc1C(F)(F)F,0.69 ± 0.089
3,C[C@@H](Oc1cc(-c2cnn(C3CCNCC3)c2)cnc1N)c1c(Cl)ccc(F)c1Cl,0.7 ± 0.026
4,COc1ccccc1-c1cc(Nc2cccc(CS(N)(=O)=O)c2)ncn1,0.613 ± 0.095
5,Cn1sc(=O)n(Cc2ccccc2)c1=O,0.887 ± 0.11
6,COc1cccc(-c2cc(=O)c3ccccc3o2)c1N,0.717 ± 0.064
7,COc1cc2ncc(-c3ccccc3)nc2cc1OC [Tyrphostin AG 1296],0.567 ± 0.11
8,CCCCOc1c(C(=O)c2c(F)cc(C)cc2F)c[nH]c2nncc1-2,0.903 ± 0.24
9,Nc1nc(N)c2nc(-c3cccc(O)c3)c(-c3cccc(O)c3)nc2n1,0.72 ± 0.03
10,CC(C)(C)c1nc(-c2cccc(NS(=O)(=O)c3c(F)cccc3F)c2F)c(-c2ccnc(N)n2)s1,0.577 ± 0.11
11,CO[C@H]1CC[C@H](N2C(=O)CNc3ncc(-c4ccc(C(C)(C)O)nc4)nc32)CC1,0.733 ± 0.091
12,COc1ncc(-c2cc(-c3ncc(CN4C[C@@H](C)O[C@@H](C)C4)o3)c3cn[nH]c3c2)cc1NS(C)(=O)=O,0.563 ± 0.051
13,CO[C@H]1C[C@@H]2CC[C@@H](C)[C@@](O)(O2)C(=O)C(=O)N2CCCC[C@H]2C(=O)O[C@H]([C@H](C)C[C@@H]2CC[C@@H](O)[C@H](OC)C2)CC(=O)[C@H](C)/C=C(\C)[C@@H](O)[C@@H](OC)C(=O)[C@H](C)C[C@H](C)/C=C/C=C/C=C/1C [Rapamycin (Sirolimus)],0.387 ± 0.085
14,CC(C)(C)c1cc(/C=C(\C#N)C(N)=S)cc(C(C)(C)C)c1O [Tyrphostin AG 879],0.69 ± 0.017
15,Cc1cc(NC(=O)c2cccc(NC(=O)/C=C/CN(C)C)c2)ccc1Nc1nccc(-c2cccnc2)n1,0.407 ± 0.086
16,Cc1c(NC(=O)OC[C@@H]2COCCN2)cn2ncnc(Nc3ccc4c(cnn4Cc4cccc(F)c4)c3)c12,0.793 ± 0.023
17,CCOc1cc(N2CCC(O)CC2)ccc1Nc1ncc2c(n1)N(C)c1ccccc1C(=O)N2C,0.793 ± 0.015
18,CC(C)(C)c1cnc(CSc2cnc(NC(=O)C3CCNCC3)s2)o1,0.573 ± 0.05
